In all, about 310,000 compounds went through this assay and about 14,000 (4.5%) showed an effect of 50% or more. Effects have a minus sign here. The full list was thinned out, with strong results kept by preference.
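Further: peak tail current of the secondary pulse compared with the same well before compound.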

Sequence of human ether-à-go-go-related gene (hERG) potassium channel (Q12809 whole entry, looked up): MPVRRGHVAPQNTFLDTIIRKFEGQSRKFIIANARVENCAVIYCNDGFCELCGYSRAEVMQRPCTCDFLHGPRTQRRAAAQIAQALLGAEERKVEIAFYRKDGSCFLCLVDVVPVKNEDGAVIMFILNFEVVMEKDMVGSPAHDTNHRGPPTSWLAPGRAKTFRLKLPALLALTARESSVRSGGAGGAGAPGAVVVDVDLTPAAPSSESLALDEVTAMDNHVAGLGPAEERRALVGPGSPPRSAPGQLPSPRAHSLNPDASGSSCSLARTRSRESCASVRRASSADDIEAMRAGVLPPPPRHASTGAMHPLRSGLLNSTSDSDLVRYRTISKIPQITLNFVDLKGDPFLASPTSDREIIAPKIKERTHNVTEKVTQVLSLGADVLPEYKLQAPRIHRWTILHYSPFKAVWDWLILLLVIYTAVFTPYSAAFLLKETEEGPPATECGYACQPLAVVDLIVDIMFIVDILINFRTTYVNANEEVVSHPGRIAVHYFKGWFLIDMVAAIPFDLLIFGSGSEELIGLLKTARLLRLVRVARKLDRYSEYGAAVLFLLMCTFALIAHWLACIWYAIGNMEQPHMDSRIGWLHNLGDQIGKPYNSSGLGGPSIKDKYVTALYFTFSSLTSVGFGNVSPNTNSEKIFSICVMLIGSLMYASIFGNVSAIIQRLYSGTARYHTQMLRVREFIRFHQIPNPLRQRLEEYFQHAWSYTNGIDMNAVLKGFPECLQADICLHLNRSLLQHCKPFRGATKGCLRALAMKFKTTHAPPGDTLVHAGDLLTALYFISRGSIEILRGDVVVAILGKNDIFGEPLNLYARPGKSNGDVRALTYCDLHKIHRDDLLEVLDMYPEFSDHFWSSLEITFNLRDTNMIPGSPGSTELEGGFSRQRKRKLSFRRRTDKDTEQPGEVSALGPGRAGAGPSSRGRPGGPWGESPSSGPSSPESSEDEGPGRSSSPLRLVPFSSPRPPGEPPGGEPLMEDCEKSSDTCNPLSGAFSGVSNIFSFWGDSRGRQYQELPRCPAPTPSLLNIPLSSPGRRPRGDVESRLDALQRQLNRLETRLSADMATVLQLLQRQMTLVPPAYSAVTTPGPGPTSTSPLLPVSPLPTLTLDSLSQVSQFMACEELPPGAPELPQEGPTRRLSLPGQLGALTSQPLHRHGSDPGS

The assay addresses human ether-à-go-go-related gene (hERG) potassium channel (human, UniProt Q12809). Briefly: primary screen, population patch clamp on CHO cells stably expressing hERG; higher = less effect of the substance.
Regarding `CN1CCN(c2ccc(S(=O)(=O)N3CCCCC3)cc2NC(=O)Cc2ccccc2F)CC1`, the “hERG current change (%, negative = inhibition) at 10uM” value was -31%.

Regarding `Cl.OC(COCC1COc2ccccc2O1)CN1CCN(c2ccccc2)CC1` (stereo not shown), the “hERG current change (%, negative = inhibition) at 10uM” value is on record as -64.1%.

Take `CC(C)CCN1CCC(n2nccc2NC(=O)C2CCOC2)CC1` (stereo not shown): the “hERG current change (%, negative = inhibition) at 10uM” value came out at 15.3%.

Turning to `NC(=O)CSc1nc2sc(-c3ccccc3)cc2c(=O)n1N`, the “hERG current change (%, negative = inhibition) at 10uM” value turned out to be 11%.

`O=C(COc1ccc(Cl)cc1)N1CCN(c2ccc([N+](=O)[O-])c(N3CCOCC3)c2)CC1`: the “hERG current change (%, negative = inhibition) at 10uM” value is listed as -71.5%.

Regarding `CCN1CCN(CCOc2ccccc2-c2ccccc2)CC1.O=C(O)C(=O)O`, the “hERG current change (%, negative = inhibition) at 10uM” value was -32.9%.

Regarding `O=C(C1CCN(S(=O)(=O)c2cccnc2)CC1)N1CCN(c2cccc(Cl)c2)CC1`, the “hERG current change (%, negative = inhibition) at 10uM” value is recorded as -31.5%.

Consider `CCOc1ccc(N2CC(C(=O)OCC(=O)c3ccc(OC)cc3)CC2=O)cc1` (stereo not shown), for which the “hERG current change (%, negative = inhibition) at 10uM” value is -56%.

With `CN1CCN(S(=O)(=O)c2ccc(NC(=S)NC(=O)C(C)(C)C)cc2)CC1`, the “hERG current change (%, negative = inhibition) at 10uM” value is reported as 1.03%.

For `Brc1ccc(-c2nnc3n2-c2ccccc2CC3)cc1`, the “hERG current change (%, negative = inhibition) at 10uM” value is listed as -41.3%.

Take `CCn1ccnc1CN1CCCC(CO)(Cc2cccc(OC)c2)C1` (stereo not shown): the “hERG current change (%, negative = inhibition) at 10uM” value stood at -17.7%.

Consider `O=c1ccc(-c2nc3cc(Cl)ccc3n2Cc2ccccc2)c[nH]1`, for which the “hERG current change (%, negative = inhibition) at 10uM” value was -73.9%.

`COc1ccc(-c2cc(C(=O)NCCCN3CCCC3=O)c3ccccc3n2)cc1`: the “hERG current change (%, negative = inhibition) at 10uM” value came to -12%.

In the case of `OCCNc1nc(N2CCCC2)nc(N2CCCC2)n1`, the “hERG current change (%, negative = inhibition) at 10uM” value is given as -2.85%.

With `CCOC(=O)C1CCCN(C(=O)c2ccc(-c3ccc([N+](=O)[O-])cc3)o2)C1` (stereo not shown), the “hERG current change (%, negative = inhibition) at 10uM” value was -56.1%.

Regarding `O=C(c1cc(-c2ccccc2)nc2ccccc12)N1CCOCC1`, the “hERG current change (%, negative = inhibition) at 10uM” value is 27.6%.

Consider `C=CCOC(=O)C1=C(C)NC(SCC(=O)N(CC)CC)=C(C#N)C1c1ccccc1` (stereo not shown), for which the “hERG current change (%, negative = inhibition) at 10uM” value is -21.9%.

Regarding `COc1ccc(-n2c3c(c(=O)[nH]c2=O)C(NC(=O)c2ccncc2)(C(F)(F)F)C(=O)N3)cc1` (stereo not shown), the “hERG current change (%, negative = inhibition) at 10uM” value was 18.1%.

Take `O=C(O)c1cccc(N2C(=O)Nc3ccccc3N2O)c1`: the “hERG current change (%, negative = inhibition) at 10uM” value was determined as 10.2%.

With `Cc1ccn2c(-c3csc(NCc4ccco4)n3)c(C)nc2c1`, the “hERG current change (%, negative = inhibition) at 10uM” value is -64.9%.

Take `Cc1cc2c(cc1C)NC(=O)CC(C(F)(F)C(F)(F)C(F)(F)F)=N2`: the “hERG current change (%, negative = inhibition) at 10uM” value is recorded as 9.6%.

For `CC(C)[C@H](N)c1nnc(SCC(=O)c2ccc(Cl)cc2)o1.Cl`, the “hERG current change (%, negative = inhibition) at 10uM” value is reported as -14.2%.

As to `CCOC(=O)c1nc(C)n(-c2ccc(Cl)cc2Cl)n1`, the “hERG current change (%, negative = inhibition) at 10uM” value is recorded as 8.75%.

As to `CSc1nc2ccccc2n1Cc1cccc([N+](=O)[O-])c1`, the “hERG current change (%, negative = inhibition) at 10uM” value is reported as -44.8%.

In the case of `O=C(O)c1ccc(N2C(=O)c3cccnc3C2=O)cc1`, the “hERG current change (%, negative = inhibition) at 10uM” value is 16.9%.

For the compound `COc1ccc(CCN2CC(C(=O)O)CC2=O)cc1OC` (stereo not shown), the “hERG current change (%, negative = inhibition) at 10uM” value is listed as 0.984%.

As to `COC(=O)c1cc(NC(=O)c2cccnc2)cc(C(=O)OC)c1`, the “hERG current change (%, negative = inhibition) at 10uM” value is 11%.

On to `O=C1CN(C(=O)c2ccccc2[N+](=O)[O-])C(c2ccccc2)c2cc(Br)ccc2N1` (stereo not shown), for which the “hERG current change (%, negative = inhibition) at 10uM” value is listed as -66.5%.

As for `N#C/C(=C\c1ccc(Cl)cc1)c1nc2ncccc2[nH]1`, the “hERG current change (%, negative = inhibition) at 10uM” value was -15.1%.

Turning to `CC(=O)c1ccc(NC(=O)CCc2nnc3ccc(NCc4ccco4)nn23)cc1`, the “hERG current change (%, negative = inhibition) at 10uM” value was determined as 9.4%.

In the case of `O=C(Nc1ccc2c(c1)OCCO2)c1cnn(-c2ccccc2)n1`, the “hERG current change (%, negative = inhibition) at 10uM” value is -6.02%.

Consider `CCOC(=O)Cn1c(=O)c2c(nc3n2CCCCN3c2ccc(C)cc2)n(C)c1=O`, for which the “hERG current change (%, negative = inhibition) at 10uM” value is -19.5%.

In the case of `COc1ccccc1C(=O)N1CC(=O)Nc2ccc(C)cc2C1c1ccc(F)cc1` (stereo not shown), the “hERG current change (%, negative = inhibition) at 10uM” value is on record as -38.6%.

As to `CC(C)(C)C(=O)N1CCN(c2ccc([N+](=O)[O-])c(NCc3cccnc3)c2)CC1`, the “hERG current change (%, negative = inhibition) at 10uM” value was -29.3%.

In the case of `N#C/C(=C\c1cccnc1)c1ccc([N+](=O)[O-])cc1`, the “hERG current change (%, negative = inhibition) at 10uM” value was -56.3%.

With `COc1ccccc1OCc1nc(C#N)c(NCCCn2ccnc2)o1`, the “hERG current change (%, negative = inhibition) at 10uM” value was 6.7%.

For the compound `COc1ccc(-n2nc(C(=O)NCC(=O)Nc3ccccn3)c3ccccc3c2=O)cc1`, the “hERG current change (%, negative = inhibition) at 10uM” value amounted to 10.6%.

In the case of `Cc1cccc(-c2nc(CS(=O)CC(=O)NCC3CCCO3)c(C)o2)c1` (stereo not shown), the “hERG current change (%, negative = inhibition) at 10uM” value is -5.24%.

For the compound `CCCCCCn1c(N2CCC(C(N)=O)CC2)nc2c1c(=O)n(C)c(=O)n2C`, the “hERG current change (%, negative = inhibition) at 10uM” value is given as -56.4%.

As to `CN(C)c1cccc(C(=O)N2CCCC(C(=O)c3cc(F)ccc3F)C2)c1` (stereo not shown), the “hERG current change (%, negative = inhibition) at 10uM” value is given as 0.21%.

With `O=C(NCC1CCN(Cc2ccc(F)cc2)CC1)C1CCCN(c2ncnc3c2nc2n3CCCCC2)C1` (stereo not shown), the “hERG current change (%, negative = inhibition) at 10uM” value is recorded as -39.6%.

Take `CCn1cc(S(=O)(=O)Nc2cc(C)ccc2F)cn1`: the “hERG current change (%, negative = inhibition) at 10uM” value worked out at 3.63%.

`Cc1cccc(COc2coc(CN3CCN(C(=O)c4ccco4)CC3)cc2=O)c1`: the “hERG current change (%, negative = inhibition) at 10uM” value is -50.7%.

(Values after PMC4336329 (PLoS ONE, 2015).)
